{"source": "PubChem BioAssay AID1272365", "about": "(Small Molecule Screening Facility, UW Madison, 2023)", "note": "Screen size: about 430,000 compounds; about 2,600 (0.6%) were called active. This is one part of a sample in which actives are shown more often than they occur. A number with no mark means an inactive call. Cut-off read from the data, not from the text of the source: active = inhibition mostly above about 37% (no sharp cut-off); inactive = mostly below about 20%.", "data": [{"tested_on": "PriA–SSB C-terminal tail interaction (Klebsiella pneumoniae)", "test": "blocks PriA binding to SSB C-terminal tail, primary screen, biochemical, AlphaScreen (AID 1272365);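 note: plate controls were negative control peptide for no effect and reference peptide for full effect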", "conditions": "AlphaScreen SSBct-PriA binding, biotinylated peptide; at 33 µM, active compounds read high", "values": [{"smiles": "O=C(NCCCn1ccnc1)c1cc2c(s1)CCCC2", "inhibition": "44.7% (active)"}, {"smiles": "COc1cccc2sc(N(CCCN(C)C)C(=O)c3ccc(F)cc3)nc12", "inhibition": "-18%"}, {"smiles": "O=C(NCCCc1ccccc1)C(=O)NCC1OCCN1S(=O)(=O)c1ccccc1", "note": "(stereo unspecified)", "inhibition": "-3.21%"}, {"smiles": "CCCN1CCCc2cc(CCNS(=O)(=O)Cc3cccc(C)c3)ccc21", "inhibition": "73% (active)"}, {"smiles": "O=C(Nc1nc(-c2ccccn2)cs1)c1ccc(-c2ccccc2)cc1", "inhibition": "-19%"}, {"smiles": "COc1ccc(CC(=O)NCC(c2ccsc2)N2CCc3ccccc3C2)cc1", "note": "(stereo unspecified)", "inhibition": "-5%"}, {"smiles": "O=C([C@@H]1CC=CCC1)N1CCN(c2ccc(-n3cncn3)nn2)CC1", "inhibition": "-9%"}, {"smiles": "O=C(c1ccccn1)N1CC(N2C(=O)CCC2=O)C1", "inhibition": "-11%"}, {"smiles": "CC1Nc2ncnn2C(c2ccccc2)C1C(=O)Nc1ccccc1", "note": "(stereo unspecified)", "inhibition": "-3%"}, {"smiles": "COc1ccc(C)cc1NC(=O)CSc1ncc(-c2ccccc2)n1C", "inhibition": "-3%"}, {"smiles": "Cc1ccccc1NC(=O)CSc1ccc2nnc(-c3ccccn3)n2n1", "inhibition": "-4.51%"}, {"smiles": "Cc1nn(C)c(C)c1S(=O)(=O)NCC1CCN(c2ccccn2)CC1", "inhibition": "2%"}, {"smiles": "COc1ccccc1C(CNC(=O)c1ccc2c(c1)OCO2)OC", "note": "(stereo unspecified)", "inhibition": "-10%"}, {"smiles": "CC(NC(=O)c1ccccc1)C(c1ccccc1)N(C)C", "note": "(stereo unspecified)", "inhibition": "25%"}, {"smiles": "COc1ccc(OC)c(Nc2nc(CC(=O)Nc3nc4ccccc4s3)cs2)c1", "inhibition": "38% (active)"}, {"smiles": "Cc1ccc(NC(=O)C(=O)NC[C@](C)(O)c2cccs2)cc1C", "inhibition": "-4%"}, {"smiles": "COc1ccc(OC)c(NC(=S)NCc2ccc3c(c2)cc(C)n3C)c1", "inhibition": "81.2% (active)"}, {"smiles": "O=C(Cc1csc(NC(=O)c2ccccc2)n1)NCc1ccccn1", "inhibition": "0%"}, {"smiles": "CN(C)c1ccc(C=NN=C2NC(=O)/C(=C/c3ccc([N+](=O)[O-])cc3)S2)cc1", "inhibition": "-15.2%"}, {"smiles": "COc1ccccc1C(=O)N1CCN=C1SCc1cccnc1", "inhibition": "-0.73%"}, {"smiles": "CS(=O)(=O)N1CCCCC1C(=O)Nc1nc(-c2ccccn2)cs1", "note": "(stereo unspecified)", "inhibition": "79% (active)"}, {"smiles": "O=C(Nc1cnc(N2CCN(c3ccccc3)CC2)nc1)c1c(F)cccc1F", "inhibition": "-6%"}, {"smiles": "COc1cccc(NC(=O)c2nn(-c3ccc(OC)cc3OC)c(=O)c3ccccc23)c1", "inhibition": "-7.71%"}, {"smiles": "O=C(c1ccc(S(=O)(=O)N2CCCCC2)cc1)N(c1cccc(Cl)c1)C1C=CS(=O)(=O)C1", "note": "(stereo unspecified)", "inhibition": "-8%"}, {"smiles": "O=C(c1ccc(Cl)s1)N(Cc1nnc(-c2ccccc2Cl)o1)C1CC1", "inhibition": "-3.73%"}, {"smiles": "COc1ccc(N2CCn3c(SCC(=O)Nc4ccc(OC)cc4OC)nnc32)cc1", "inhibition": "-12%"}]}]}
